# Assay outcomes deposited in PubChem BioAssay by several laboratories.
# A selection: hits, their analogues and other compounds. The true share with any hit is near 3.6%.
# NadD inh: blocks S. aureus nicotinate mononucleotide adenylyltransferase. purified NadD enzyme, colorimetric absorbance read-out. inhibition, % at 20 µM. 0.78% of 360,000 active. AID 602399; in the data active = inhibition above about 26%
# NRP1-CendR mod: modulators of CendR peptide binding to human neuropilin-1; FAM-RPARPAR peptide binding to NRP-1, fluorescence polarization; inhibition, % at 25 µM; 0.85% of 360,000 active;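 active = inhibition or corrected inhibition above about 18%, plus a signal ratio from 0.5 to 1.5, limit read from the data, passing the limit was not always enough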
# Target sequence (O14786 whole entry, looked up): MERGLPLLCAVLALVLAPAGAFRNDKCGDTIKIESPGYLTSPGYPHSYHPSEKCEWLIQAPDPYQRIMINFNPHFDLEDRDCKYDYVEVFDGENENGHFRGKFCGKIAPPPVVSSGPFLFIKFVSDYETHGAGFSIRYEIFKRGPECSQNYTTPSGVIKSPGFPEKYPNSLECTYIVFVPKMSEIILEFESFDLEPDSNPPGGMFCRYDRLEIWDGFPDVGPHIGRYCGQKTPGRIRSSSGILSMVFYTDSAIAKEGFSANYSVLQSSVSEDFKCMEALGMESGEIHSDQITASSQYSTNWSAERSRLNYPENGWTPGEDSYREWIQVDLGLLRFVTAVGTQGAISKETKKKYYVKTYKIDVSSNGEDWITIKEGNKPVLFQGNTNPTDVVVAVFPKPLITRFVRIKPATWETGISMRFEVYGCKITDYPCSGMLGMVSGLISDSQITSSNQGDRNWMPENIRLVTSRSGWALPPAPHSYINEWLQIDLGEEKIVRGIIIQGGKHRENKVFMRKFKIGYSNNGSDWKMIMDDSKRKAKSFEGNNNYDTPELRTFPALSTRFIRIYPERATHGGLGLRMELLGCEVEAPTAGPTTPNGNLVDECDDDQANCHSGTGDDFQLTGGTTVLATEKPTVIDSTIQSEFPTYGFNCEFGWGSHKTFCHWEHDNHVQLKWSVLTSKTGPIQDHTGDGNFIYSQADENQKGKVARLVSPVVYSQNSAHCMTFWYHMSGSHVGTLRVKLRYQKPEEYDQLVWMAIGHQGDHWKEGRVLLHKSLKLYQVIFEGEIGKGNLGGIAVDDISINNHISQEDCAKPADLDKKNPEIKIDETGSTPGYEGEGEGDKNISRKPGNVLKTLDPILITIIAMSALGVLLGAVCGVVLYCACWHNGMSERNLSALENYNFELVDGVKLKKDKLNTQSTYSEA
# Myeloid diff MLP: compounds promoting myeloid differentiation; AID 624256; 1% of 360,000 active; ER-HoxA9 myeloid progenitors, lysozyme-GFP differentiation, flow cytometry; calls only at 10 µM;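 active = normalized GFP-positive differentiation at or above the plate's own cutoff, the solvent-only control mean plus 3 SD; inconclusive = no clear call, values can overlap the other calls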;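 note: cells exposed to compound for four days before flow analysis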
# FAS TE block: blocks the thioesterase domain of human fatty acid synthase; P49327; recombinant FAS-TE, OMFH fluorogenic substrate, fluorescence endpoint; inhibition, % at 15 µM; 0.67% of 360,000 active;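 active = compounds whose normalised, plate-corrected inhibition of enzyme fluorescence in the single-dose primary screen is 50% or more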
# CRFR2-BP antag: antagonists of CRF-binding protein/CRF-R2 receptor complex; HEK293 CRF-R2/CRF-BP, CRF-induced calcium fluorescence; inhibition, % at 11.8 µM; 0.59% of 350,000 active;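 active = inhibition of the ligand-induced calcium signal above about 50% at the single tested concentration, limit read from the data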
# Myeloid diff CP1: myeloid differentiation induction | shares compounds with Myeloid diff MLP | calls only | 2% of 2,300 active | AID 651706 | ER-HoxA9 myeloid progenitors, GFP/Mac1 double-positive flow;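 active = share of green or green-and-red cells above 9 and 9% in run 1 or 4 and 3% in run 2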
# GFP autofluor: compound fluorescence in myeloid differentiation counter-screen. shares compounds with Myeloid diff MLP. ER-HoxA9 myeloid progenitors, no estrogen, GFP autofluorescence flow cytometry; vehicle wells 0%, positive control 100%. fluorescence response, % (test concentration not listed). 7.4% of 2,300 active. AID 651707;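 active = over 5% cells positive for green fluorescent reporter, or over 2% positive for both it and APC stain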
# A number is an active result; – = inactive; ? = inconclusive; · = no result shown; + = active, no number.
SMILES,NadD inh,NRP1-CendR mod,Myeloid diff MLP,FAS TE block,CRFR2-BP antag,Myeloid diff CP1,GFP autofluor
CCc1cccc(CC)c1NC(=O)CO/N=C(\N)CC(=O)NC1CCCCC1,–,–,–,–,–,·,·
O=C(CCc1nc(-c2ccccc2F)no1)NC1CCN(Cc2ccccc2)CC1,–,–,–,–,–,–,–
CCN(CC)C(=O)CN1C(=O)C(=O)c2ccccc21,–,–,–,–,–,–,–
O=C(Nc1cccc2c(=O)[nH][nH]c(=O)c12)c1ccc([N+](=O)[O-])cc1,–,–,–,–,·,·,·
Cc1ccc(C(=O)Nc2cccc(C(=O)N/N=C/c3ccc(O)cc3)c2)cc1,–,–,+,–,–,–,–
CCCCCCSc1ccc(-c2nc3cnccn3c2NC2CCCCC2)cc1,–,–,–,–,·,–,18
Cc1cc(C(=O)NC2CCCc3c2cnn3-c2cccc(C)c2C)no1 (stereo not given),–,–,+,–,–,–,–
CC(SC1=Nc2ccccc2C2CC=NN12)C(=O)NC1(C#N)CCCCC1 (stereo not given),–,–,–,–,–,·,·
COc1ccccc1NC(=O)CSc1nnnn1-c1ccc2c(c1)OCO2,–,–,–,–,–,–,–
CC1(C)C2CCC1(C)C(SC(=N)N)C2 (stereo not given),–,–,–,–,–,–,–
O=C1CSC(=Nc2ccccc2)N1,–,–,–,–,–,·,·
CC1(C(=O)NS(=O)(=O)c2cccc(C#N)c2)CCN1C(=O)CCC1CCCC1 (stereo not given),–,–,–,–,·,·,·
C=CCN(C/C(=N\O)c1sc(C(=O)OCC)nc1C)c1cccc(Br)c1,–,–,–,–,–,·,·
CC1(C)C2CCC1(C)C(OC(=O)CC(=O)O)C2 (stereo not given),·,·,·,·,–,·,·
Cc1ccc(N(C(=O)Cn2nnc(-c3cccs3)n2)C(C(=O)NC2CCCC2)c2ccncc2)cc1 (stereo not given),–,–,–,–,–,–,–
COc1cccc(NS(=O)(=O)NC(=O)c2cn(C)c3ccccc23)c1,–,–,–,–,–,·,·
CCCC(=O)Nc1cc2c(cc1C(=O)c1ccccc1)OCCO2,–,–,–,–,–,·,·
COc1ccc(NC(=O)c2ccc3nccnc3c2)cc1,–,–,–,–,–,–,–
CCOc1ccccc1NC(=O)c1ccc(OCC)c([N+](=O)[O-])c1,–,–,–,–,–,·,·
Clc1ccc(Oc2nc(Oc3ccc(Cl)cc3)nc(N3CCOCC3)n2)cc1,–,–,+,–,–,–,–
Cc1ccc(OCC(=O)Nc2ccc3oc(=O)ccc3c2)c(C)c1,–,–,–,–,–,·,·
CCOC(=O)N1CCN(C(=O)CN(C2CCCCC2)S(=O)(=O)c2ccc(F)cc2)CC1,–,–,–,–,–,·,·
COc1cccc(NCc2cc3c(C(C)(C)C)nn(-c4ccccc4)c3[nH]c2=O)c1,–,–,+,–,–,–,–
CCNC(=O)NC1(C(=O)N2CCC(Cc3ccccc3)CC2)CCCCC1,–,–,+,–,–,–,–
CCCCn1c(N)c(N(CCOC)C(=O)c2ccc(C)o2)c(=O)[nH]c1=O,–,–,–,–,–,·,·
SMILES,NadD inh,NRP1-CendR mod,Myeloid diff MLP,FAS TE block,CRFR2-BP antag,Myeloid diff CP1,GFP autofluor
Cc1ccc(NC2=NCCCCC2)cc1C,–,–,+,–,–,–,–
O=C(CCN1C(=O)/C(=C/c2ccc(Cl)cc2)SC1=S)Nc1ccc(C(=O)O)cc1,–,–,–,–,–,·,·
c1ccc(Oc2cccc(Oc3ccccc3)n2)cc1,–,–,–,–,–,·,·
Cc1ccc(S(=O)(=O)Nc2ccc(S(=O)(=O)Nc3ncccn3)cc2)cc1,–,–,–,–,–,–,–
CS(=O)(=O)Nc1cccc(C2=NN(S(=O)(=O)c3ccccc3)C(c3ccco3)C2)c1 (stereo not given),–,–,–,–,–,·,·
N#Cc1c(NC(=O)c2ccccc2)sc2c1CCCCC2,–,–,–,–,–,·,·
C[C@H](NC(=O)N1CCn2c1nc1ccccc12)C(=O)NCC1CCCO1 (stereo not given in full),–,–,–,–,–,·,·
Cc1cnc(NC(=O)CSc2ccccc2)s1,–,–,+,–,–,–,–
COc1ccccc1CNC(=O)C1CCCN(S(=O)(=O)c2ccc3c(c2)C(C)(C)C(=O)N3C)C1 (stereo not given),–,–,–,–,–,–,–
Cc1csc(SCC(=O)Nc2sc3c(c2C#N)CCC3)n1,–,–,–,–,–,–,–
Cc1ccc(OCc2nnc(SCc3nc4ccccc4[nH]3)n2Cc2ccco2)cc1,–,–,+,–,–,+,–
Cc1ccc(S(=O)(=O)Nc2ccc(-c3nnc(SCC#N)n3C)cc2)cc1,–,–,+,–,–,–,–
O=C1C=C(c2ccc(-c3ccccc3)cc2)C[C@@H](c2ccc(Cl)cc2)C1,–,–,–,–,–,–,–
Cc1ccc(Oc2nc(CN3CCOCC3)nc3sc4c(c23)CCC(C)C4)cc1 (stereo not given),–,–,–,–,–,·,·
Cc1nc2nc(-c3ccccc3)[nH]n2c(=O)c1C,–,–,–,–,–,–,–
CCCCNC(=O)c1onc(CSc2ccc(OC)cc2)c1C(=O)O,–,–,–,–,–,·,·
COc1ccccc1N1CCN(C(c2cccs2)C(C)NC(=O)c2ccncc2)CC1 (stereo not given),–,–,–,–,–,·,·
Cc1cccc(NC(=S)NC(NC(=O)OCc2ccccc2)C(Cl)(Cl)Cl)c1 (stereo not given),–,–,–,–,–,–,–
O=C(Nc1nn[nH]n1)c1cc(-c2ccc(Cl)c(Cl)c2Cl)nc2ccccc12,–,–,–,–,–,·,·
O=C(NCCN1CCc2ccccc2C1)C1CCN(S(=O)(=O)N2CCCCC2)CC1,–,–,–,–,–,–,–
COc1ccc(OC)c(NCCN2C(=O)c3ccccc3C2=O)c1,–,–,–,–,–,·,·
O=C(Cc1csc(NC(=O)Nc2cccc(Cl)c2)n1)NCc1cccnc1,–,–,–,–,–,·,·
O=C(Cn1c(=O)n(Cc2ccco2)c(=O)c2cc(Cl)ccc21)NCC1CCCO1 (stereo not given),–,–,+,–,–,–,–
CCN(CC)S(=O)(=O)c1cc(NC(=O)C2CCN(c3ncnc4sc(C)c(C)c34)CC2)ccc1Cl,–,–,+,–,–,–,–
O=C(CCCN1C(=O)/C(=C\c2ccccc2)SC1=S)N1CCOCC1,–,–,–,–,–,·,·
